# Measurements taken from PubChem BioAssay.
# A number with no mark means an inactive call.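 Rule for the calls: active = RAM network inhibition above 8.4% in each of two replicates, 3 SD over the compound average; inconclusive = above 8.4% inhibition in only one replicate; inactive = 8.4% inhibition or less in each replicate.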
# Test: RAM signaling pathway blockade in yeast – S. cerevisiae, Pdr1DBD-CYC8 efflux-inhibited sensitized strain, primary screen (AID 1298);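 note: 0% = DMSO untreated cells without growth and 100% = 10 µM 1-NA-PP1 full growth; higher means more yeast growth rescued from 5-FOA killing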
# Settings: S. cerevisiae cbk1-as DSE1-URA3 strain, 5-FOA growth OD615, 2 d; at 50 µM; hits give high values
row,Structure (SMILES),RAM network inhibition
1,CCCc1cc(C(=O)Nc2ccccc2SC)no1,1.56%
2,Cc1ccc(C(=O)OCC(=O)Nc2ccc3c(c2)OCO3)o1,2.58%
3,COC(=O)C(C#N)C(=C1C(=O)CC(C)(C)CC1=O)c1ccc(O)cc1 (stereo not given),2.01%
4,COC(=O)c1cc(OC)c(OC)cc1NC(=O)c1ccc(Br)o1,4.75%
5,COc1cccc(NC(=O)CSc2nnc(Cc3cccn3C)n2-c2ccc(F)cc2)c1,6.98%
6,CCOc1ccc(N(CC(=O)OC)S(=O)(=O)c2ccc(OC)c(OC)c2)cc1,2.44%
7,COC(=O)C1=C(C)NC(C)=C(C(=O)OC)C1C1CC=CCC1 (stereo not given),8.09%
8,CCCCCn1c(=O)[nH]c2cc(C(=O)NCCN3CCOCC3)ccc2c1=O,5.23%
9,COc1ccccc1OCC(=O)N1CCN(c2ccccc2OC)CC1,-1.28%
10,COc1cccc(-c2nc(CS(=O)(=O)CC(=O)N3CCN(c4ccccn4)CC3)c(C)o2)c1,5.35%
11,CC1C(=O)C(C)C(c2cccs2)NC1c1cccs1 (stereo not given),1.45%
12,COc1ccc(N2C(=O)CCC(C(=O)N3CCCCC3)C2c2ccc(OC)c(OC)c2)cc1 (stereo not given),2.24%
13,COc1cccc(NC(=O)c2nc3nc(C)cc(C(F)F)n3n2)c1,-0.33%
14,O=C(NCCN1CCOCC1)c1ccc2c(c1)N(Cc1ccccc1F)C(=O)CS2,1.89%
15,CCn1cc(C(=O)NCc2ccccc2OC)c(=O)c2cc(S(=O)(=O)N(C)C)ccc21,2.36%
16,CC1Cn2c(nnc2-c2ccc(F)cc2)S1 (stereo not given),3.35%
17,COc1ccc(NC(=O)CN(c2ccc(C(C)C)cc2)S(=O)(=O)c2c(C)noc2C)cc1OC,3.37%
18,Cc1cc(C)c(C(=O)Nc2ccc(S(=O)(=O)Nc3onc(C)c3C)cc2)c(C)c1,10.4%
19,COc1ccc(C2CC(c3ccco3)n3ncnc3N2)cc1 (stereo not given),0.32%
20,CCCCn1c(CN2CCN(c3ccccc3)CC2)nc2c1c(=O)n(C)c(=O)n2C,2.8%

row,Structure (SMILES),RAM network inhibition
1,Cc1ccccc1NC(=O)C1CCCN(S(=O)(=O)c2cnc[nH]2)C1 (stereo not given),2.9%
2,CCOC(=O)C1CCCN(C(=O)c2cn(C)c(=O)c3cc(OC)c(OC)cc23)C1 (stereo not given),1.13%
3,O=C(C1CCN(S(=O)(=O)c2cccc3cccnc23)CC1)N1CCN(C2CCCCC2)CC1,7.73%
4,Cc1nnc2n(-c3ccc(Cl)cc3)c(=O)c3c4c(sc3n12)CN(C)CC4,2.13%
5,COc1ccc(OC)c(NC(=O)c2nnn(Cc3ccc(Br)cc3F)c2N)c1,4.25%
6,CCCOc1ccc2ccccc2c1/C=N/n1cnnc1,-1.74%
7,CCOC(=O)C(C)(C)Sc1nc2c(cnn2-c2ccc(Cl)cc2)c(=O)[nH]1,6.14%
8,Cc1cccc(N2C(=O)CC(N3CCN(c4cccc(C(F)(F)F)c4)CC3)C2=O)c1 (stereo not given),5.57%
9,CC(=O)N1c2c(cc(Br)cc2S(=O)(=O)N2CCN(c3ccccn3)CC2)CC1C (stereo not given),0.3%
10,O=C(O)c1ccc2c(c1)C(=O)N(c1ccc(Cl)cn1)C2=O,-0.74%
11,CC(=O)c1sc(NC(=O)C2COc3ccccc3O2)nc1C (stereo not given),-0.31%
12,COc1ccc(OC)c2[nH]c(=O)c(CCNC(=O)C(C)C)cc12,1.31%
13,COc1ccc(NC(=O)c2cc(C3CC3)on2)c(OC)c1,4.64%
14,Cc1noc(C(=O)Nc2ccc3c(c2)OCO3)c1Cl,5.2%
15,CCC(CC)C(=O)NCCc1cc2ccc(C)cc2[nH]c1=O,4.75%
16,CCCS(=O)(=O)N1CCN(C(=O)c2cccnc2)CC1,0.42%
17,CCCCn1c2c(c3ccccc31)CCc1nonc1-2,2.83%
18,COc1ccc(-c2[nH]c(-c3cccc(OC)c3)nc2SCC(=O)NCc2ccco2)cc1,11.2%
19,CC1=C(C(=O)OCc2ccccc2)C(c2ccco2)n2ncnc2N1 (stereo not given),1.02%
20,Cc1c(C)n(C)c2ccc(C(=O)NCc3cccs3)cc12,0%
